A short description of assay [1]: Cell Viability - LYMP2-009 (AID 968). Also: nearly all actives have a fitted effect of over 55% in size.
Assay [2] can be described thus: Cell Viability - LYMP2-011 (AID 969). Also: nearly all actives have a fitted effect of over 60% in size. An outline of the steps: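 2500 cells/well, 5 hr 37 C; compound added, 24 hr 37 C; CellTiter-Glo 30 min RT; luminescence. qHTS concentration-response, Hill-equation AC50. Tetraoctylammonium bromide positive control.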
A short description of assay [3]: Cell Viability - LYMP2-013 (AID 970). Also: nearly all actives have a fitted effect of over 55% in size. An outline of the steps: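 qHTS; 2500 lymphoblastoid cells/well; 5 hr 37 C settle; cpd 24 hr 37 C; CellTiter-Glo, 30 min RT; luminescence. AC50 = Hill fit.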
The nature of assay [4]: Cell Viability - LYMP2-015 (AID 971). Also: nearly all actives have a fitted effect of over 55% in size. The method in brief: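 Luminescent ATP read-out (CellTiter-Glo) served as the viability measure after lymphoblastoid cells were exposed to compounds for 24 hours at 37 C. Concentration-response data were fitted with the Hill equation to give AC50.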
A short description of assay [5]: Cell Viability - LYMP2-017 (AID 972). Also: nearly all actives have a fitted effect of over 55% in size. The method in brief: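 2500 cells/well, 5 h 37 C; cpd 24 h 37 C in complete medium; CellTiter-Glo, 30 min RT; luminescence (ATP). AC50 via Hill fit, qHTS.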
Assay [6] in a line: Cell Viability - LYMP2-021 (AID 974). An outline of the steps:
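Plate 2500 lymphoblastoid cells per well and incubate 5 hr at 37 C. Add compounds over a concentration range and incubate 24 hr at 37 C. Add CellTiter-Glo, wait 30 min at room temperature, read luminescence.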

The nature of assay [7]: Cell Viability - LYMP2-023 (AID 975). Also: nearly all actives have a fitted effect of over 55% in size. An outline of the steps:
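2500 cells/well, 5 hr 37 C; cpd 24 hr 37 C; CellTiter-Glo, 30 min RT; luminescence. qHTS conc-response, Hill fit -> AC50. Pos ctrl tetraoctylammonium bromide.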

A short description of assay [8]: Cell Viability - LYMP2-025 (AID 976). The method in brief:
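Seed 2500 LYMP2-025 cells/well; 5 hr at 37 C; add compound; 24 hr at 37 C; add CellTiter-Glo; 30 min RT; read luminescence. AC50 from Hill-modelled concentration-response.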

The nature of assay [9]: Cell Viability - LYMP2-002 (AID 977).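 Also: compound exposure lasted 24 h at 37 °C.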 The method in brief: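 Cytotoxicity is scored as concentration-dependent loss of cellular ATP in a human lymphoblastoid line after 24 hr compound treatment at 37 C. AC50 is obtained by modelling concentration-response data with the Hill equation.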
Assay [10] in a line: Cell Viability - LYMP2-006 (AID 978). Also: nearly all actives have a fitted effect of over 60% in size. An outline of the steps: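 Cells are seeded at 2500 per well and rested 5 hr at 37 C. Compounds are added across a concentration series for 24 hr at 37 C, after which ATP is quantified by luciferase luminescence.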

Each structure is given as a SMILES string. Records with an inconclusive call do not appear. Calls of active or inactive are those of the source. Calls follow the shape of the dose curve; as a rule, active = well fitted cell-killing curve with a large enough effect; inconclusive = small, poorly fitted or top-dose-only effect; inactive = flat fitted curve, though single readings scatter. Peptide text beside a SMILES is read from it.
Potency is read from the fitted curve at half-maximal effect.

Turning to `CN(C)c1ccc2nc3ccc(=[N+](C)C)cc-3sc2c1`, the Potency in assay [1] was 5.01 µM (active); in assay [2], 6.31 µM (active); in assay [3], 7.94 µM (active); in assay [4] it was 3.98 µM (active); in [5], 6.31 µM (active); in [6], 7.94 µM (active). Further, the Potency in assay [7] was 3.98 µM (active); in assay [8] it was 3.98 µM (active); in [9], 3.16 µM (active); in assay [10] it was 5.01 µM (active).
`CCc1nc(N)nc(N)c1-c1ccc(Cl)cc1`: the Potency result in [3], in [5], in [7], in assay [8] and in assay [10] was “inactive” each time.
Turning to `Cc1ccc(C)c(OCCCC(C)(C)C(=O)O)c1`, the Potency entry in [1], in assay [2], in assay [3], in [4], in [5] and in [6] was “inactive” throughout. Also, the Potency result in assay [7], in assay [8], in assay [9] and in assay [10] was “inactive” throughout.
With `Nc1ccc(S(N)(=O)=O)cc1`, the Potency result in assay [1], in assay [2], in [3], in assay [4], in assay [5] and in assay [6] was “inactive” throughout. In addition, the Potency entry in assay [7], in assay [8], in assay [9] and in [10] was “inactive” each time.
As for `c1ccc2[nH]c(-c3cscn3)nc2c1`, the Potency entry in [1], in [2], in assay [3], in assay [4], in assay [5] and in assay [6] was “inactive” each time. In addition, the Potency result in [7], in [8], in [9] and in assay [10] was “inactive” each time.
For `CS(=O)(=O)OCCCCOS(C)(=O)=O`, the Potency entry in assay [1], in assay [2], in [3], in assay [4], in assay [5] and in assay [6] was “inactive” throughout. The Potency result in assay [7], in assay [8], in [9] and in assay [10] was “inactive” in each case.
For the compound `COc1c2occc2cc2ccc(=O)oc12`, the Potency entry in assay [1], in [2], in [3], in assay [4], in assay [5] and in assay [6] was “inactive” each time. In addition, the Potency result in assay [7], in assay [8], in assay [9] and in [10] was “inactive” each time.
Take `CCCCC(CC)COC(=O)C(C#N)=C(c1ccccc1)c1ccccc1` (stereo not drawn): the Potency result in [1], in assay [2], in assay [3], in [4], in [5] and in assay [6] was “inactive” throughout. In addition, the Potency result in assay [7], in assay [8], in [9] and in assay [10] was “inactive” throughout.
On to `COC(=O)[C@H](Cc1ccccc1)NC(=O)[C@@H](N)CC(=O)O` (H-Asp-Phe-OMe), for which the Potency entry in assay [1], in assay [2], in assay [3], in assay [4], in assay [5] and in [6] was “inactive” in each case. Moreover, the Potency entry in [7], in [8], in assay [9] and in assay [10] was “inactive” each time.
Consider `CC(=O)Nc1ccc(O)cc1`, for which the Potency entry in assay [1], in assay [2], in assay [3], in assay [4], in assay [5] and in assay [6] was “inactive” each time. The Potency result in assay [7], in [8], in assay [9] and in assay [10] was “inactive” in each case.
Consider `CCCc1cc(=O)[nH]c(=S)[nH]1`, for which the Potency result in assay [1], in [2], in assay [3], in assay [4], in assay [5] and in assay [6] was “inactive” each time. Further, the Potency result in assay [7], in assay [8], in assay [9] and in assay [10] was “inactive” in each case.
As to `Cc1cc(O)c2c(c1)C(=O)c1cc(O)cc(O)c1C2=O`, the Potency entry in assay [2], in assay [4] and in assay [8] was “inactive” throughout.
As for `NS(=O)(=O)c1cc(C(=O)O)c(NCc2ccco2)cc1Cl`, the Potency result in [1], in [2], in [3], in assay [4], in assay [5] and in assay [6] was “inactive” in each case. The Potency result in assay [7], in assay [8], in assay [9] and in assay [10] was “inactive” in each case.

The values are drawn from PubChem BioAssay (NCATS).
